The source of these data is PubChem BioAssay.

Calls of active or inactive are those of the source. No rule for the calls is given here.

Sequence of Pantothenate synthetase (Mycobacterium tuberculosis (strain ATCC 25618 / H37Rv)) (P9WIL5 whole entry, looked up): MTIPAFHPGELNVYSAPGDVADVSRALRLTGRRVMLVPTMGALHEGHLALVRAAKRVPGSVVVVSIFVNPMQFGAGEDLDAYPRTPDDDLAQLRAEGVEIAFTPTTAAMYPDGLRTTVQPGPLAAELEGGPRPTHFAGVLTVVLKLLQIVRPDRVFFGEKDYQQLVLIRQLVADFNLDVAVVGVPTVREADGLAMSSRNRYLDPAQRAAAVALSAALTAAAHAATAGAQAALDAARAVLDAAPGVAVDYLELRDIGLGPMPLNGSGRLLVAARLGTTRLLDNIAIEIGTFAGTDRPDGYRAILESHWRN

The assay has as its target Pantothenate synthetase (Mycobacterium tuberculosis (strain ATCC 25618 / H37Rv)) (UniProt P9WIL5). As to the kind of experiment: Recombinant Mtb pantothenate synthetase (PanC) inhibitors, coupled enzyme, confirmatory (AID 375).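 Also: 0% = full reaction with vehicle and 100% = no enzyme background.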 As to conditions: coupled enzyme assay; at 10 µM, active compounds read high.
One may read the inhibition as the relative decrease from the control value, in per cent. In the case of `Clc1ccc2c(c1)[C@H]1OCC[C@H]1[C@@H](c1ccco1)N2`, the inhibition was 3% (inactive).

Consider `COC(=O)c1sc(NC(=O)COc2ccccc2OC)nc1C`, for which the inhibition was 0% (inactive).

With `O=C1CC(c2ccsc2)c2cc3c(cc2N1)OCCO3` (centres undefined), the inhibition was 0% (inactive).

Take `O=C(Nc1ccc(CN2CCCCC2)cc1)c1ccc2c(c1)OCO2`: the inhibition is 3% (inactive).

As for `CC(C)N(Cc1nc(-c2ccc(Cl)cc2)no1)C(=O)CN(C)S(=O)(=O)c1ccc(Cl)cc1`, the inhibition is 0% (inactive).

Consider `CCOC(=O)N1CCC(NC(=O)c2cc3c(=O)n(C)c4ccccc4c3n2C)CC1`, for which the inhibition is 0% (inactive).

In the case of `Cc1ccccc1NS(=O)(=O)c1cc(C(=O)N2CCCC2)ccc1C`, the inhibition is 0% (inactive).

With `CCOc1ccc(-c2cn(S(=O)(=O)c3cccc4nsnc34)nc2N)cc1`, the inhibition is 0% (inactive).

In the case of `O=C(COc1cccc(Oc2ccccc2)c1)Nc1ncccn1`, the inhibition was 2% (inactive).

As to `CCC(C)NC(=O)C1CCCN(S(=O)(=O)c2ccc(-n3cnnn3)cc2)C1` (centres undefined), the inhibition was 0% (inactive).

Consider `Cc1ccccc1NC(=O)C1CCN(c2cnccn2)CC1`, for which the inhibition was 0% (inactive).

Take `O=C(CN(CC1CCCO1)S(=O)(=O)c1ccc(S(=O)(=O)NC2CC2)cc1)Nc1ccccc1` (centres undefined): the inhibition is 0% (inactive).

For `CC(C)CCN(C)C1CCN(S(=O)(=O)c2ccc(F)cc2)CC1`, the inhibition was 0% (inactive).

Consider `CCOC(=O)c1sc(NC(=O)CSc2nnnn2-c2ccccc2)c(C(=O)OCC)c1C`, for which the inhibition is 0% (inactive).

Consider `CCN(C(=O)CN1CCN(c2ccccc2OC)CC1)c1c(N)n(Cc2ccccc2)c(=O)[nH]c1=O`, for which the inhibition is 0% (inactive).

As for `CC1CC(=O)C2=C(C1)OC(N)=C(C#N)C2c1coc2ccccc2c1=O` (centres undefined), the inhibition was 6% (inactive).

Regarding `Cc1ccc(-c2nnc(SCC(=O)N3CC(C)CC(C)C3)o2)cc1C` (centres undefined), the inhibition is 0% (inactive).

Turning to `O=C(O)Cc1cc(I)c(Oc2ccc(O)c(I)c2)c(I)c1`, the inhibition is 0% (inactive).

Turning to `CCCCC(NC(C)=O)c1nc2ccccc2n1CCC` (centres undefined), the inhibition is 0% (inactive).

For `COC(=O)c1ccc(COc2ccc(C3C4=C(CCCC4=O)Nc4onc(C)c43)cc2)cc1` (centres undefined), the inhibition is 0% (inactive).

As for `CCOc1ccccc1OCCn1nnc2ccccc21`, the inhibition is 4% (inactive).

`Cc1ccc2c(c1)N(CC(=O)N1CCCCC1c1cccnc1)C(=O)CO2` (centres undefined): the inhibition was 0% (inactive).

Turning to `CCCn1c(SCC(=O)NCCc2ccccc2)nnc1-c1ccccn1`, the inhibition was 6% (inactive).

For `COc1ccc2[nH]c(C)c(CCN3C(=O)OC(C)(C)C3(C)O)c2c1` (centres undefined), the inhibition is 0% (inactive).
